Test results: PubChem BioAssay AID493085 (Broad Institute, 2011)
In all, about 2,400 compounds went through this assay and about 360 (15%) were called active. About 5% were inconclusive and are not listed.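 How the source made its calls: active means falling-signal curve with half-maximal concentration at or below ten times the top tested dose; inconclusive means flat fit at 30 to 70% inhibition, or poor fit; inactive means signal rise, flat within 30%, or potency beyond limit.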 Only a sample is shown. Results with a measured potency or affinity are listed apart.

assay: dox-induced RFP signal loss in R4-3T3 cells – cell-based, NIH3T3 R4, HSE-GFP and Tet-On RFP, cherry-pick, set 3, dose response (AID 493085); settings: NIH3T3 R4 HSE-GFP/Tet-RFP reporter, fluorescence, 48 h; series mostly up to 19.5 µM; activity change, negative = inhibition: at the top concentration;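 further: cells heat shocked 2 h at 42 °C with doxycycline to induce reporters; 0% = neutral control wells and -100% = didemnin B control at 400 nM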

Activity change, negative = inhibition, inactive:
O=C(CN1CCN(C(=O)c2ccccc2)CC1)Nc1ncc(Br)cc1Br -7.04%
O=C(OCc1cc(=O)n2cc(Br)ccc2n1)C1COc2ccccc2O1 (stereo not drawn) -10.6%
COc1ccc(CN(CCCN2CCOCC2)C(=O)Nc2cccc(Cl)c2)cc1OC 35.5%
CCOC(=O)c1sc(NC(=O)Nc2ccccc2F)nc1C -5.42%
CCOC(=O)Cc1cnc(NC(=O)c2ccccc2)s1 -10.8%
CN1CCN(c2ccc(NC(=O)c3ccc4ccccc4c3)cc2)CC1 5.25%
COc1ccc(C(C)NC(=S)NC2CCCCC2)cc1OC (stereo not drawn) 17%
COc1ccc(C(C(=O)NC2CCCCC2)N(C(=O)CCl)c2cccc(Cl)c2)cc1 (stereo not drawn) 54%
Cc1ccc(Cn2c(=N)n(CC(=O)c3ccccc3)c3ccccc32)cc1 -8.55%
CCCCSC1=C(C#N)C(c2ccccc2C)CC(=O)N1 (stereo not drawn) -0.422%
O=C(CCc1ccccc1)Nc1cccc([N+](=O)[O-])c1 -1.97%
Cc1nc(-c2ccc(Cl)cc2)sc1C1(C)CC(c2ccc(Cl)cc2)=NO1 (stereo not drawn) 5.7%
CN(C)c1nc(OCCNC(=O)COc2ccc(Cl)cc2Cl)nc(N(C)C)n1 -11.4%
Cc1cccc(C(=O)NC2CCN(C(=O)Nc3ccc(F)cc3)CC2)c1 -0.23%
C[n+]1c(/C=C/c2ccc3c(c2)OCO3)ccc2ccccc21 -0.328%
CCc1cc(C(=O)NCC(C)(C)N2CCOCC2)sc1C -5%
CCOC(=O)c1ccc(NC(=O)NS(=O)(=O)c2ccc(C)cc2)cc1 3.23%
CCOc1ccc(NC(=O)c2cccnc2C(=O)O)cc1 3.13%
N=C1C(c2nc3ccccc3[nH]2)=C(O)CN1c1ccc(CC(=O)O)cc1 13%
O=C(O)c1ccc(N2C(=O)CC(N3CCN(c4cccc(C(F)(F)F)c4)CC3)C2=O)cc1 (stereo not drawn) 1.6%
O=C(NNc1nc2ccccc2s1)Nc1ccccc1 -0.841%
Cn1ccnc1Sc1cc(NCCCO)c([N+](=O)[O-])c2nonc12 -89.6%
COc1ccccc1Nc1ccc2nonc2c1[N+](=O)[O-] -4.82%
COc1ccc(NC(=S)Nc2ccc(Oc3ccccc3)cc2)cc1 11.4%
Cc1c(O)ccc2c(CC(=O)N[C@@H](Cc3ccc(O)cc3)C(=O)O)cc(=O)oc12 -0.067%
Cc1cc(=O)oc2c(C)c(OC(C)C(=O)NCCCN3CCOCC3)ccc12 (stereo not drawn) 0.097%
Cc1cc(NC(=O)COc2coc(CN3CCN(c4ccccc4F)CC3)cc2=O)no1 -3.4%
CCOC(=O)c1cc(C#N)c(NCc2ccccc2)nc1C -8.53%
Cc1ccc(S(=O)(=O)CCC(=O)Nc2ccc(Br)cc2)cc1 -18.7%
O=C(O)c1cc(S(=O)(=O)Nc2ccc3c(c2)OCCO3)c(Cl)cc1Cl -9.48%
CCc1ccc(-c2nc(CS(=O)CC(=O)NCc3cccnc3)c(C)o2)cc1 (stereo not drawn) -5.61%
COc1ccc(OC)c(NC(=S)NCc2cccnc2)c1 -11%
COc1ccc(OC)c(NC(=O)CSc2nc3ccccc3cc2Cc2ccccc2)c1 2.64%
COc1ccc(N(CC(=O)NCc2ccc(F)cc2)C(=O)Cn2nnc(-c3ccc(C)o3)n2)cc1OC 3.23%
O=C(Cn1cnc2c(nnn2Cc2ccc(Cl)cc2)c1=O)N1CCCc2ccccc21 -4.06%
CCN(c1ccccc1)S(=O)(=O)c1ccc(Cl)c(C(=O)N(CC2CCCO2)C2CCS(=O)(=O)C2)c1 (stereo not drawn) -4.73%
O=C(O)c1csc(-c2ccccc2)n1 2.65%
Cc1cc(C(=O)CN2CCC(C)CC2)c(C)n1-c1ccccc1F 3.3%
Cc1cc(/C=C2\SC(=S)N(Cc3ccco3)C2=O)c(C)n1-c1ccccc1 -3.22%
c1ccc(-c2nn[nH]n2)nc1 0.524%
O=C(CCCNC(=O)/C(=C\c1ccccc1F)NC(=O)c1ccccc1)OCc1ccccc1 12.5%
COc1ccccc1NS(=O)(=O)c1ccc(C)c(C(N)=O)c1 2.29%
COc1ccc(C)cc1S(=O)(=O)Nc1cc2c3c(c1)CCC(=O)N3CCC2 4.91%
CN(C)c1ccc(-c2nc3n(n2)C(c2cccnc2)C2=C(CC(C)(C)CC2=O)N3)cc1 (stereo not drawn) 8.15%
CCCn1c2ccccc2c2nnc(SCc3[nH]c(=O)[nH]c3C(=O)CCCCC(=O)OCC)nc21 -4.05%
CC(=O)NC(c1ccc(C)cc1)c1cc(Cl)c2cccnc2c1O (stereo not drawn) 9.24%
Oc1c(CN2CCOCC2)cc(COCc2ccccc2)c2cccnc12 94.7%
Cc1cccc(NCc2ccc(O)c3ncccc23)c1C -5.05%
Cn1ncc([N+](=O)[O-])c1C(=O)Nc1ccccc1Cl -12.2%
CCN1C(=O)C(CC(=O)Nc2ccc(OC)cc2)N(Cc2ccc3c(c2)OCO3)C1=S (stereo not drawn) -0.998%
Cc1cc(N=Nc2ccc(Cl)cc2)cc(CN2CCCC2)c1O -0.088%
COc1ccc(C(=O)NC(=S)N2CCNC(=O)C2CC(=O)OC(C)C)cc1 (stereo not drawn) -8.04%
CCOC(=O)c1c(C)[nH]c(C(=O)COC(=O)C2=NNC(=O)CC2)c1C 9.83%
O=C(O)c1cc(S(=O)(=O)N(Cc2ccccc2)c2ccccc2Cl)ccc1Cl -9.49%
O=C(Nc1cccnc1)c1coc(=O)c2ccccc12 0.689%
CC(C)c1ccc(NC2(C#N)C(=O)Nc3ccccc32)cc1 (stereo not drawn) -4.73%
O=C1SCC(c2ccccc2)=NN1Cc1ccccc1 5.45%
CCOc1ccc(NCc2nnc(SCC(=O)Nc3cc(C)on3)n2-c2ccc(OC)cc2)cc1 2.07%
CCOc1ccc(-n2c(O)c(/C=N/Nc3nnc(C)c(=O)[nH]3)c3ccccc3c2=O)cc1 3.96%
CCOC(=O)c1cccc(NC(=O)CCS(=O)(=O)c2ccc(Br)s2)c1 -1.87%
CC(OC(=O)CN1C(=O)c2ccccc2C1=O)C(=O)NC1CCCCC1C (stereo not drawn) 15.5%
COC1CCCN(C(=O)c2ccc(OC3CCN(CCc4ccccc4)CC3)cc2)C1 (stereo not drawn) -0.07%
O=C(CCN1C(=O)/C(=C/c2ccc(F)cc2)SC1=S)NCCCn1ccnc1 -9.6%
Cn1nc(N)c2c(-c3ccccc3)c(C#N)c(N)nc21 7.3%
Cc1c(NC(=O)C2CC(c3ccc(F)cc3)=NO2)c(=O)n(-c2ccccc2)n1C (stereo not drawn) -8.64%
Cc1ccc(N=C2NC(=O)/C(=C\c3cccs3)S2)cc1C 9.6%
O=C(NCc1ccccc1C(F)(F)F)C12CN(Cc3ccccc3)CC1C(c1ccc([N+](=O)[O-])cc1)=NO2 (stereo not drawn) 3.54%
COC(=O)c1cc(S(=O)(=O)NCc2ccc(F)cc2)cn1C -5.9%
COc1ccc(CNC(=O)CCCNC(=O)c2ccc(Cl)cc2)cc1OC -0.28%
Cc1ccc(C(=O)O/N=C(\N)c2ccccn2)c(C)c1 6.48%
CC(C)(C)C(=O)Nc1ccc(-c2cc3cc(Cl)ccc3o2)cc1 -1.75%
CC1CCN(S(=O)(=O)c2ccc(C(=O)Nc3nnc(-c4ccccn4)o3)cc2)CC1 -7.08%
CCS(=O)(=O)c1ncc(Cl)c(C(=O)Nc2ccc(C)cc2)n1 11.8%
CN1CCN(S(=O)(=O)c2ccc(Oc3ccc(F)c(Cl)c3)nc2)CC1 -5.99%
CCc1ccc(OC(C)C(=O)N(Cc2ccco2)C2CCS(=O)(=O)C2)cc1 (stereo not drawn) -7.01%
Cc1ncc([N+](=O)[O-])n1CC(=O)Nc1ccc(F)cc1 8.57%
O=C(Cn1nc(-c2ccc(Cl)cc2)ccc1=O)NCC1CCCO1 (stereo not drawn) -3.51%
Cc1cc(Nc2cccc(Cl)c2)nc(-c2ccccc2O)n1 6.37%
O=C(O)c1cccc(Nc2ccnc(Nc3cccc(C(=O)O)c3)n2)c1 -10.5%
CCOc1cc(CNCC2CCCN2CC)cc(Cl)c1OC (stereo not drawn) 13.6%
COc1ccc(-c2cn(-c3ccccc3)nc2CO)cc1 -5.57%
Cn1ccnc1C1CCCCN1C(=O)c1cc(COc2ccc(F)cc2Cl)on1 (stereo not drawn) -6.6%
Cc1cc(=O)n2[nH]c(=O)c(N=Nc3ccccc3)c2[nH]1 4.62%
CN(C)c1ccc(C(=S)Nc2ccccc2)cc1 0.39%
CN(C)c1ccc(/C=N/NC(=O)C2COc3ccccc3O2)o1 (stereo not drawn) 48.8%
Cc1ccc(Cl)cc1NC(=O)C1COc2ccccc2O1 (stereo not drawn) -0.583%
Cc1ccc(O)c(/C=N/NC(=O)CN2CCCC2)c1 0.931%
NCCCC[C@@H](C(=O)N1CCNCC1)n1cc([C@@H](N)CO)nn1 5.14%
COc1ccc(C(=O)c2c[nH]cc2-c2ccccc2)cc1 -2.31%
COc1ccc(OC)c(C(=O)c2ccc(C(=O)O)cc2)c1 2.81%
Cc1cn2c(nc(=O)c3cccnc32)s1 -0.559%
Cc1ccc(S(=O)(=O)N2CCC(C)CC2)cc1[N+](=O)[O-] -4.18%
COc1ccc(C(=O)N/C(=C\c2cccs2)c2nc3ccccc3[nH]2)cc1OC 3.93%
C=CCc1c(C)nc2c(-c3ccccc3)cnn2c1N1CCOCC1 2.27%
Cn1c(N2CCOCC2)nc(-c2ccccc2)c1-c1ccccc1 -9.58%
C=CCn1c(C)cc(C(=O)COC(=O)CNC(=O)c2ccccc2)c1C -5.09%
O=C(COC(=O)c1cc[n+]([O-])cc1)Nc1cccc(Cl)c1Cl 0.417%
CNC(=O)COC(=O)c1ccccc1C(=O)c1ccc(Cl)c([N+](=O)[O-])c1 5.21%
CC(C)(C)c1ccc(/C=C(\C#N)C(=O)Nc2ccccn2)cc1 -4.51%
COc1cc(C(C(=O)NCc2ccccc2)N(Cc2ccco2)C(=O)c2cnccn2)cc(OC)c1OC (stereo not drawn) -12.3%
COc1ccc2cc3c(N)nn(C(=O)Cc4c[nH]c5ccccc45)c3nc2c1 -34.1%
CSc1cccc(NC(=S)N2CCC(N(C)C3CCCC3)CC2)c1 0.463%
CS(=O)(=O)c1ccc(NC(=O)c2ccc3c(c2)S(=O)(=O)N=C2CCCCCN23)cc1 -1.06%
Cc1cccc(N(Cc2ccccc2)C(=O)CCl)c1 29.4%
CCN(C(=O)COC(=O)/C=C/c1ccccc1)C1CCCCC1 4.41%
COc1ccccc1NC(=O)[C@H](COCc1ccccc1)NC(=O)OC(C)(C)C -5.58%
CCn1c(SCC(=O)N(C)C2CCS(=O)(=O)C2)nnc1-c1cccs1 (stereo not drawn) 10.8%
CN(C(=O)CCNC(=O)Cn1cnc2ccccc2c1=O)c1ccccc1F -8.21%
